These entries were drawn from the full list.
aSyn UTR act = Activators working through SNCA 5'UTR binding (MLPCN); activity score, % (tested at 7.5 µM), hits read low; AID 1814; actives 7.1% (n = 300,000); alpha-synuclein 5'UTR reporter, activators screen; in the data active means activity score below about -60%
* = called active by the depositor.

SMILES | aSyn UTR act
Cc1ccc(OCC(=O)Nc2ccon2)c([N+](=O)[O-])c1 | -91*
c1ccc(Oc2ccc3ccccc3n2)cc1 | -129*
c1ccc(CSc2ccc(-c3ccccn3)nn2)nc1 | -62*
Oc1sc(C=Nc2ccc(F)cc2)c2ccccc12 | -227*
O=c1c2c(nc3cc(-c4ccc(Br)cc4)[nH]n13)CCCC2 | -95*
CC(=O)c1ccc(NS(=O)(=O)c2c(C)cc(C)cc2C)cc1 | -102*
Cc1ccc(NC(=O)NCC(c2ccccc2)N(C)C)cc1 (stereo not given) | -107*
CS(=O)(=O)c1cccc(C(=O)Nc2ccc3c(c2)OCCCO3)c1 | -101*
Cc1cc(N2Cc3ccccc3C2)ccc1C=O | -96*
Cc1cc(NC(=O)c2ccccc2)sc1C | -142*
CCCCCCCCCCCCCCCCn1cc[n+](C)c1 | 141
Cc1ccc(C(=O)Nc2ccc3ccccc3c2)cc1 | 66
Cc1nc2ccc(NC(=O)Cc3cccc(F)c3)cc2s1 | -80*
CSc1ccccc1OCc1cc(C(=O)N2CCN(c3ccccc3)CC2C)no1 (stereo not given) | -108*
Cc1ccc(C(=O)CCc2ccc(N)cc2)cc1 | -77*
CC(NC(=O)c1cc(COc2ccccc2)on1)c1nccs1 (stereo not given) | -169*
CCCOc1ccc(-c2csc(N)n2)cc1[N+](=O)[O-] | -81*
Cn1c(=O)c(C(=O)c2ccc(S(C)(=O)=O)c(Cl)c2Cl)c(O)c2ccccc21 | -85*
O=C(/C=C/c1ccco1)Nc1cccnc1Cl | -130*
CCCCOC(=O)Nc1ccc(C(=O)OC)cc1 | -110*
c1ccc(COc2ccc(OCCCNC3CCCC3)cc2)cc1 | -70*
Cc1ccc(-c2csc(NC(=O)c3ccc(Br)cc3)c2C(=O)O)cc1 | -91*
CC1CCc2c(C(=O)NCc3ccccn3)csc2C1 (stereo not given) | -84*
Cc1cc(N/N=C/c2ccc(O)cc2O)nc(-c2ccccc2O)n1 | 75
CC#CCCCC(=O)Nc1ccccc1C(=O)O | -75*
SMILES | aSyn UTR act
O=C(CNS(=O)(=O)c1ccccc1)OCC(=O)c1ccc(OC(=O)c2ccccc2)cc1 | -67*
CC1(C)CC(=O)C(C(=O)/C=C/c2ccco2)C(=O)C1 | -73*
Cc1cc(C(=O)CSc2nnnn2C)c(C)n1-c1ccc2c(c1)OCCO2 | -125*
c1ccc(OCCOc2ncnc3ccccc23)cc1 | -184*
CC(C)c1ccc(C(O)Cc2nc3ccccc3n2C)cc1 (stereo not given) | -102*
O=C(C1=NNCC1c1ccccc1)C1OC1c1ccccc1 (stereo not given) | -83*
Nc1cccc(-c2nc3ccc(C(=O)c4ccccc4)cc3[nH]2)c1 | -276*
CCOc1ccc(NCc2nnc(SCC(=O)Nc3cc(C)on3)n2-c2ccccc2OC)cc1 | -101*
CC1(C)Cc2nc3sc4c(=O)n(CC(=O)NCc5ccco5)cnc4c3cc2CO1 | -100*
COc1ccc(C(=O)c2ccc(CC#N)s2)cc1 | -150*
CC(=O)O/N=C(\N)c1ccc(-c2csnn2)cc1 | -128*
CC(/C=C/c1ccccc1)=N\NC(N)=S | -100*
Nc1ccn([C@@H]2O[C@H](CO)[C@@H](O)C2O)c(=O)n1 (stereo not given in full) | 72
Cc1nn(Cc2ccc(F)cc2)c2sc(C(=O)Nc3ccc(N4CCOCC4)cc3N3CCOCC3)cc12 | 61
Cc1cc(C)nc(Sc2ncnc3c2oc2ccccc23)n1 | -64*
N#C/C(=C(/O)CN1CCCCC1)c1nc(-c2ccc(Cl)cc2)cs1 | -110*
CC(C)(C)C1C/C(=C/c2ccccn2)C(=O)/C(=C/c2ccccn2)C1 (stereo not given) | 103
Cc1[nH]n(-c2cccc(Cl)c2)c(=O)c1C=NCc1ccco1 | -134*
Cc1csc(N/N=C/c2c(F)cccc2Cl)n1 | -74*
CCN1CCc2c(sc(NC(=O)c3ccc4ccccc4c3)c2C(N)=O)C1 | -194*
COc1cccc(OCc2nnc(-c3cccs3)o2)c1 | -142*
CN(C)/C=C/c1onc(-c2ccccc2Cl)c1C#N | -87*
Cc1cccn2cc(-c3cccc(NC(=O)c4cccs4)c3)nc12 | -73*
Clc1ccc2c(N/N=C/c3cccnc3)ccnc2c1 | -81*
CSc1ccc(/C=N/n2c(C)cc(C)cc2=O)cc1 | -127*
SMILES | aSyn UTR act
Cc1ccc(/C=N/NC(=O)c2ccc3ccccc3c2)s1 | -132*
O=[N+]([O-])c1ccc(N=Nc2c(Cl)cc(O)cc2Cl)cc1 | 58
CCOC(=O)C1=C(COc2ccc(C)cc2)NC(=O)NC1c1cc(C)ccc1C (stereo not given) | -86*
COc1ccc(OC)c(-c2cc(C(=O)NCc3ccco3)no2)c1 | -69*
Cc1ccc(CC2CC(=O)N(Cc3ccco3)C2=O)cc1 (stereo not given) | -129*
Cc1nc(NC(=O)c2cccs2)ccc1Br | -284*
Cc1nc2ccccc2nc(=O)c1NNc1ccccc1 | -241*
NC(=O)c1ccccc1NC(=S)NC(=O)c1ccc(Br)o1 | -124*
